The source made the active and inactive calls. Unless noted, no rule for the calls is given here.
Key:
[1] = test system: XIP peptide (Xip251-270) binding; test: small-molecule binders of XIP peptide, primary screen, biochemical, small-molecule microarray, fluorescence 635/667 nm, 0.1 µg/mL protein (AID 1182); conditions: fluorescent protein binding, 635 nm, higher = more signal, called active from +8 up or from −8 down
[2] = test system: XIP peptide (Xip251-270); test: small-molecule binders of XIP peptide, primary screen, biochemical, small-molecule microarray, fluorescence 635/667 nm, 0.5 µg/mL protein (AID 1183); conditions: small-molecule microarray binding, fluorescence 635 nm; higher = more signal
[3] = Plasmodium falciparum growth inhibition, primary screen, strain 3D7, DAPI fluorescence, 100 nL (AID 1184);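 also: parasites grown inside human red blood cells in medium with human serum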; conditions: P. falciparum 3D7 growth, 3 d, higher = more signal
[4] = molecular target: Homeobox protein Hox-A13 (Mus musculus) (UniProt Q62424); test: inhibitors of HoxA13-DNA binding, primary screen, biochemical, fluorescence polarization, labeled oligonucleotide (AID 1185); conditions: 15 min, higher = more signal, called active from +8 up or from −8 down
[5] = inhibitors of hydroxyurea-induced Chk1 phosphorylation, primary screen, imaging, HeLa, phospho-Chk1 antibody, percent positive cells (AID 1186); conditions: hydroxyurea-induced phospho-Chk1 immunofluorescence imaging, higher = more signal
[6] = inhibitors of hydroxyurea-induced Chk1 phosphorylation, primary screen, imaging, HeLa, phospho-Chk1 nuclear intensity (AID 1187); conditions: hydroxyurea-induced phospho-Chk1 immunofluorescence imaging, higher = more signal

Chain of Homeobox protein Hox-A13 (Mus musculus) (Q62424 whole entry, looked up): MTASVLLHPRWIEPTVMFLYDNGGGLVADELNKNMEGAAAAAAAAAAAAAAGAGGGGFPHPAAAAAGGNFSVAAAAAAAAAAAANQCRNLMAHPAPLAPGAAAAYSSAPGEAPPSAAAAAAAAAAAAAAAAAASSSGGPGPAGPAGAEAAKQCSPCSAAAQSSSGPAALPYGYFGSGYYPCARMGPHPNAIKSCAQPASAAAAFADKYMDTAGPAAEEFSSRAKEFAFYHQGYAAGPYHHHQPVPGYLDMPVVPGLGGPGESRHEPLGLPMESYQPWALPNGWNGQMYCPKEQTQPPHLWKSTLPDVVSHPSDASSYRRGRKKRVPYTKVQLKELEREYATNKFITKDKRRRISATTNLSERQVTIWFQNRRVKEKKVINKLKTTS

| Structure (SMILES) | composite z-score [1] | composite z-score [2] | z-score [3] | z-score [4] | z-score [5] | z-score [6] |
| --- | --- | --- | --- | --- | --- | --- |
| COc1ccc([C@H]2OC[C@@H]3CC4(CC=CC4)C(=O)N32)cc1 | -0.302 (inactive) | 0.345 | 0.301 | -0.0645 (inactive) | 0.0257 (inactive) | -0.452 (inactive) |
| CN(C)CCCNC(=O)[C@@]1(c2ccc([N+](=O)[O-])cc2)CC(=O)N(C2CCCCC2)[C@@H]1c1ccc(CO)cc1I | -0.117 (inactive) | 0.248 | -2.17 | 0.362 (inactive) | -0.227 (inactive) | -0.413 (inactive) |
| CCOc1cc(C(O)C2C=CC3C(=O)N(c4ccccc4)C(=O)C3N2Nc2ccccc2)ccc1O (stereo not drawn) | 0.497 (inactive) | 0.221 | -0.033 | -4.03 (inactive) | -0.516 (inactive) | -0.835 (inactive) |
| Cc1ccc(S[C@]2(C(=O)NCC(F)(F)F)CC(=O)N(C(C)C)[C@@H]2c2ccc(CO)cc2I)cc1 | -0.268 (inactive) | -0.467 | -0.181 | -2.7 (inactive) | 0.295 (inactive) | 0.84 (inactive) |
| O=C1OCCC/C=C\[C@H]2OC34C=CCN(CCN5CCOCC5)C(=O)[C@H]3N(CCCO)C(=O)[C@@H]4C12 (stereo partly drawn) | 0.976 (inactive) | -1.17 | 0.211 | -6.44 (inactive) | 0.697 (inactive) | 0.826 (inactive) |
| O=C1c2ccccc2[C@@]2(Cc3ccccc3N(CC(F)(F)F)C2=O)[C@H](c2ccc(CO)cc2)N1Cc1ccccc1Cl | 0.0764 (inactive) | 0.182 | -0.699 | 0.0876 (inactive) | -0.19 (inactive) | -0.245 (inactive) |
| Cc1ccc(S[C@]2(C(=O)NCC(C)C)CC(=O)N(Cc3cc(C(F)(F)F)cc(C(F)(F)F)c3)[C@@H]2c2ccc(CO)cc2I)cc1 | 0.861 (inactive) | 0.569 | -0.433 | -2.28 (inactive) | 0.208 (inactive) | 0.473 (inactive) |
| CCc1oc(CC[C@@H](CO)NC(=O)NCCn2cc(C3(O)CCCCC3)nn2)c(C(=O)OC)c1C(=O)OC | 1.53 (inactive) | 0.875 | -0.397 | -3.56 (inactive) | 0.259 (inactive) | -0.0163 (inactive) |
| CN(C)CCCC[C@@H]1NC(=O)[C@H]2C[C@@H](C(=O)NCCCCCNC(=O)CS)[C@@H](c3cccc(OCCO)c3)N2C1=O | 1.2 (inactive) | 0.567 | -0.103 | -3.25 (inactive) | -0.244 (inactive) | -0.144 (inactive) |
| C=CCOC(=O)[C@@H]1[C@H]2C(=O)O[C@H](c3ccccc3)[C@H](c3ccccc3)N2[C@H](c2ccc(OCCOC(=O)[C@@H]3C[C@@H]4C(=O)N[C@@H](CCCCN(C)C)C(=O)N4[C@@H]3c3ccc(O)cc3)cc2)[C@@]12C(=O)Nc1ccc(I)cc12 | 1.45 (inactive) | 0.783 | -0.369 | 5.96 (inactive) | -0.0333 (inactive) | 0.121 (inactive) |
| Cc1ccc(S[C@]2(C(=O)NC3CC3)CC(=O)N(C3Cc4ccccc4C3)[C@@H]2c2ccc(CO)cc2)cc1 | 0.136 (inactive) | 0.876 | -0.275 | -2.74 (inactive) | -0.671 (inactive) | -0.716 (inactive) |
| C[C@]1(C(=O)NC2CC2)c2ccccc2C(=O)N(Cc2cc(C(F)(F)F)cc(C(F)(F)F)c2)[C@H]1c1ccc(CO)cc1 | 1.56 (inactive) | 0.849 | -0.895 | -3.26 (inactive) | -0.66 (inactive) | -0.479 (inactive) |
| CCOC(=O)C[C@H]1[C@H](OC(=O)c2ccc(C(=O)c3ccccc3)cc2)[C@@H](NC(=O)c2ccc(-c3ccccc3)cc2)c2cc(OCCCO)ccc2N1C(=O)c1ccccc1 | 0.233 (inactive) | 0.549 | -0.786 | -1.36 (inactive) | 0.428 (inactive) | 0.303 (inactive) |
| COCCOC(=O)N1C(=O)[C@@]2(c3cc(C#CC4=CCCCC4)ccc31)[C@H](c1ccc(O)cc1)N1[C@H](c3ccccc3)[C@H](c3ccccc3)OC(=O)[C@H]1[C@@H]2C(N)=O | 0.181 (inactive) | 0.751 | -0.0117 | -1.22 (inactive) | 0.0809 (inactive) | 0.185 (inactive) |
| O=C1O[C@H](c2ccccc2)[C@H](c2ccccc2)N2[C@H]1[C@@H](C(=O)NC[C@H](O)c1ccccc1)[C@]1(C(=O)Nc3ccccc31)[C@H]2c1ccc(OCCO)cc1 | 0.674 (inactive) | 0.809 | 0.249 | -5.01 (inactive) | -0.0282 (inactive) | 0.177 (inactive) |
| C=C(C)C1C(=C)CN([C@H](CO)c2ccccc2)C1=O (stereo partly drawn) | -0.389 (inactive) | -0.149 | -0.977 | -2.61 (inactive) | -0.347 (inactive) | -0.339 (inactive) |
| O=C1C[C@]2(c3ccc([N+](=O)[O-])cc3)C(=O)N(CCN3CCOCC3)c3cc(CO)ccc3[C@H]2N1C1CCCCC1 | 1.2 (inactive) | 0.314 | 0.476 | -2.02 (inactive) | -0.533 (inactive) | -0.355 (inactive) |

| Structure (SMILES) | composite z-score [1] | composite z-score [2] | z-score [3] | z-score [4] | z-score [5] | z-score [6] |
| --- | --- | --- | --- | --- | --- | --- |
| O=C1C2C=CC(C(O)C3CCCCC3)N(Nc3ccc([N+](=O)[O-])cc3)C2C(=O)N1c1ccccc1 (stereo not drawn) | -0.375 (inactive) | 0.526 | -1.5 | -2.33 (inactive) | -0.0882 (inactive) | -0.177 (inactive) |
| COCCOC(=O)N1C(=O)[C@@]2(c3cc(C#Cc4ccc(OC)cc4)ccc31)[C@H](c1ccccc1OCCO)N1[C@H](c3ccccc3)[C@H](c3ccccc3)OC(=O)[C@H]1[C@@H]2C(=O)N1CCN(c2ncccn2)CC1 | -0.349 (inactive) | 0.59 | -1.86 | 0.484 (inactive) | 0.0768 (inactive) | 0.273 (inactive) |
| CN(C)C(=O)[C@]1(Cc2ccccc2CN=[N+]=[N-])N=C(c2ccc(OCCCO)cc2)O[C@@H]1c1ccccc1CN=[N+]=[N-] | 1.01 (inactive) | 0.637 | -2.68 | -0.212 (inactive) | -0.123 (inactive) | -0.249 (inactive) |
| COc1ccc(CCN2C(=O)[C@@]3(c4ccc([N+](=O)[O-])cc4)CC(=O)N(C4CCCCC4)[C@@H]3c3ccc(CO)cc32)cc1 | 1.23 (inactive) | 0.311 | 0.706 | -0.544 (inactive) | 0.135 (inactive) | -0.0588 (inactive) |
| C=CC[C@@]1(C(=O)NCc2ccccc2)N=C(c2ccc(OCCCO)cc2)O[C@@H]1c1ccccc1N=[N+]=[N-] | 0.0885 (inactive) | 0.764 | -1.92 | -1.72 (inactive) | -0.334 (inactive) | -0.183 (inactive) |
| C=CCNC(=O)[C@H]1[C@@H]2C(=O)O[C@@H](c3ccccc3)[C@@H](c3ccccc3)N2[C@@H](c2ccccc2OCCO)[C@]12C(=O)Nc1ccc(C#CC3=CCCCC3)cc12 | -0.274 (inactive) | 0.769 | -2.06 | 2.46 (inactive) | -0.333 (inactive) | -0.739 (inactive) |
| CCOC(=O)C[C@H]1[C@H](OC(=O)Cc2ccc3c(c2)OCO3)[C@@H](NC(=O)c2ccc(-c3ccccc3)cc2)c2cc(OCCCO)ccc2N1C(=O)c1ccc2ccccc2n1 | -0.458 (inactive) | 0.447 | -2.38 | -1.61 (inactive) | 0.455 (inactive) | 0.46 (inactive) |
| C=CCOC(=O)[C@@H]1[C@H]2C(=O)O[C@H](c3ccccc3)[C@H](c3ccccc3)N2[C@H](c2ccc(OCCOC(=O)[C@@H]3C[C@@H]4C(=O)N5CCC[C@H]5C(=O)N4[C@@H]3c3ccc(O)cc3)cc2)[C@@]12C(=O)Nc1ccc(I)cc12 | 0.393 (inactive) | 0.533 | -1.85 | 1.38 (inactive) | -0.946 (inactive) | -0.3 (inactive) |
| COC(=O)[C@@]1(Cc2ccccc2)[C@H]2c3cc(C(=O)N4CCCC4)n(CC4CC4)c3C[C@H]2CN1C(=O)c1ccccc1 | 0.258 (inactive) | 0.628 | -1.79 | -5.17 (inactive) | 0.874 (inactive) | 0.76 (inactive) |
| COCC(=C=CC[C@H](O)c1ccccc1OCCO)C[C@H](O)c1cc(Cl)cc(Cl)c1O | 0.549 (inactive) | 0.736 | -0.254 | -3.5 (inactive) | 1.36 (inactive) | 0.764 (inactive) |
| O=C1NC(=O)C2C1C=CC(C(O)c1cccc3ccccc13)N2Nc1ccccn1 (stereo not drawn) | -0.219 (inactive) | 0.395 | 0.181 | -1.71 (inactive) | -0.146 (inactive) | -0.382 (inactive) |
| COC(=O)C(CC#Cc1ccc2c(c1)[C@]1(C(=O)N2)[C@H](c2ccc(O)cc2)N2[C@H](c3ccccc3)[C@H](c3ccccc3)OC(=O)[C@H]2[C@@H]1C(=O)Nc1nc2ccccc2s1)C(=O)OC | 1.09 (inactive) | 0.833 | -0.591 | -0.645 (inactive) | -0.0827 (inactive) | -0.46 (inactive) |
| O=C1NCC(=O)N2[C@@H]1C[C@@H](C(=O)O)[C@H]2c1cccc(OCCO)c1 | 6.39 (inactive) | 1.02 | 0.0934 | -1.39 (inactive) | -0.467 (inactive) | -0.367 (inactive) |
| COCC(=C=CC[C@@H](O)c1ccccc1OCCO)C[C@@H](O)c1cc(Cl)cc(Cl)c1O | 0.589 (inactive) | 0.682 | -1.84 | -3.71 (inactive) | 0.161 (inactive) | 0.377 (inactive) |
| C=C(COC)/C(=C/C[C@@H](OC(C)=O)c1ccc(CO)o1)c1cnc2ccccc2c1 | 1.12 (inactive) | 0.797 | -1.35 | -4.13 (inactive) | -0.154 (inactive) | -0.323 (inactive) |
| COc1ccc([Si](C)(C)[C@@H]2[C@@H](CCO)O[C@]3(C(=O)N(Cc4ccc(N5C(=O)COc6ccccc65)cc4)c4ccccc43)[C@H]2C)cc1 | 0.906 (inactive) | 0.811 | -2.81 | -2.08 (inactive) | -0.591 (inactive) | -1.55 (inactive) |
